Experimental data taken from PubChem BioAssay AID568 (Sanford-Burnham Center for Chemical Genomics, 2006).
Hit rate of the full screen: of about 83,000 compounds, fewer than 10 were called active. No rule for the calls is given here. The list is a sample of the results. Results with a measured potency or affinity are listed apart.

The compounds below were run against Heat shock cognate 71 kDa protein (Homo sapiens) (UniProt P11142) (assay: Hsc70 inhibitors, probe displacement, primary screen, biochemical, fluorescence polarization (AID 568)). Conditions: mP, at 20 µM, hits give high values.
Sequence of Heat shock cognate 71 kDa protein (Homo sapiens) (P11142 whole entry, looked up): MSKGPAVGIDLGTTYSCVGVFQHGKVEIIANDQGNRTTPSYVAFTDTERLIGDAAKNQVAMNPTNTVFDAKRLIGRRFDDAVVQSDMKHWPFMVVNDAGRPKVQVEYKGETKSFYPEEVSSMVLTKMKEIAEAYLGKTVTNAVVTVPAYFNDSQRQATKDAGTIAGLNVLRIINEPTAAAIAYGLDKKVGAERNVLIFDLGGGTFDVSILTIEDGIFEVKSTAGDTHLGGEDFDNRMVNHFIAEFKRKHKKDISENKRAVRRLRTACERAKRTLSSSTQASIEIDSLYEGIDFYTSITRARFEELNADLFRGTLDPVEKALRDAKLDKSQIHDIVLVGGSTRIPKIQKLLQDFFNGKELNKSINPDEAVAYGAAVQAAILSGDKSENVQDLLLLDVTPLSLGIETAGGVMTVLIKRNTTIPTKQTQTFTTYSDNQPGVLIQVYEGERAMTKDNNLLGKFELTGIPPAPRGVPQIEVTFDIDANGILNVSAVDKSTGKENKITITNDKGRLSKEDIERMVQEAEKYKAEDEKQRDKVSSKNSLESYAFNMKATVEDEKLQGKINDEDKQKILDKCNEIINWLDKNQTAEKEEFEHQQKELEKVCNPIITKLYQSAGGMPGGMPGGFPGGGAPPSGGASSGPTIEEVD
Sequence of Heat shock cognate 71 kDa protein (Homo sapiens) (P11142 whole entry, looked up): as above

displacement, inactive:
COc1ccc(Br)cc1CNC(=O)C1CCCN(S(C)(=O)=O)C1 (stereo unspecified) -2%, OC(COc1ccc2c(c1)OCO2)CN1CCc2ccccc2C1 (stereo unspecified) 1.3%, COCCNC(=O)C(c1ccc(C)o1)N(Cc1ccco1)C(=O)c1snc(C(N)=O)c1N (stereo unspecified) 5.3%, CC1=CN2C(=NC(=O)CC2(C)C(=O)N(CC(=O)NC2CCCC2)c2ccccc2C)C=C1 (stereo unspecified) -1.4%, CC(=O)OCCn1c(Br)nc2c1c(=O)[nH]c(=O)n2C 4.4%, Cc1nc2c(C(=O)N3CCCCC3)cnn2c(C)c1Cc1ccccc1F 2.6%, COC(=O)[C@H](Cc1ccccc1)NC(=O)N1CCC(C)CC1 -1.3%, CN1CCN(S(=O)(=O)c2ccc(N3CCN(S(=O)(=O)/C=C/c4ccccc4)CC3)nc2)CC1 -5.3%, Cn1cnnc1SCCC(=O)Nc1ccc(Cl)cc1 4.9%, CC1CCCCC1NC(=O)Cn1ncc2ccccc21 (stereo unspecified) -0.3%, CCC(Sc1nc2n[nH]c(C)c2c(=N)n1-c1cccc(Cl)c1C)C(=O)N(CC)CC (stereo unspecified) -7.7%, Cc1ccc(-c2noc(C3CCCN(C(=O)c4ccccc4)C3)n2)o1 (stereo unspecified) 1.4%, CCc1ccc2nc(NC3=NCN(CCOC)CN3)nc(C)c2c1 0.7%, Cc1ccc(N2CN=C(c3ccccc3)NC2=S)cc1 -3.8%, CCOC(=O)c1ccc(NC(=O)CSc2nc(C)cc(=O)[nH]2)cc1 -2.1%, O=C(NC1CCCCCCC1)c1ccco1 -2.6%, Cc1c(/C=C/C(=O)c2cccs2)cnn1C 0.7%, CCOc1cccc(C(=O)Nc2ccc(N(CC)CC)cc2)c1 -1.7%, O=C1c2ccsc2SCCN1Cc1ccc(Cl)cc1 3.5%, Nc1ccccc1SCc1cn2cccnc2n1 -0.9%, CC(C)[C@H](NC(=O)OC(C)(C)C)c1nnc(SCc2cccc(F)c2)o1 6.2%, CC(C)(C)c1ccc(-c2nnc(SCCN3C(=O)c4ccccc4C3=O)o2)cc1 -4.1%, CCCn1nnc(NC(=O)c2ccccc2Br)n1 -4.1%, Cc1ccc2nc(NC(=O)c3cccs3)sc2c1 1.4%, Cc1ccccc1-n1c(=O)cc(N2CCN(C(=O)c3ccco3)CC2)[nH]c1=O -0.4%, COc1ccc2[nH]cc(C(=O)CN3CCN(C(=O)c4ccco4)CC3)c2c1 -1.6%, COc1ccc(C2C(C(=O)NC(C)C)c3ccccc3C(=O)N2C)cc1OC (stereo unspecified) -8.3%, COc1ccc(C(=O)CN2C(=O)c3ccccc3C2=O)c(OC)c1C -1.2%, O=C(CC12CC3CC(CC(C3)C1)C2)NCO -2.2%, CCCCOCC(O)Cn1c(C)nc2ccccc21 (stereo unspecified) -2.3%, CN=C1SC(CC(=O)Nc2cccc(Cl)c2Cl)C(=O)N1C (stereo unspecified) 0%, COc1nc(OC)nc(N2CCCCCC2)n1 7.4%, c1cncc(-c2nc3cc(Cc4ccc5oc(-c6cccnc6)nc5c4)ccc3o2)c1 -0.1%, COCCCn1c(SCC(=O)Nc2ccc3c(c2)OCCO3)nnc1-c1ccoc1C -9.3%, Cn1cccc1Cc1nnc(SCC(=O)NCc2ccccc2)n1-c1ccc(F)cc1 1.3%, CC(C)CC(=O)Nc1ccc(-c2cn3ccsc3n2)cc1 3%, CCOC(=O)c1sc(=S)n(-c2ccccc2OC)c1N 4.2%, COc1ccc(N(CC(=O)Nc2cc(OC)ccc2OC)S(=O)(=O)c2c(C)nn(C)c2C)cc1 -0.1%, Oc1c(Cl)cc(Cl)cc1Sc1cc(Cl)cc(Cl)c1O 11.6%, Oc1c(Cl)cc(Cl)c2c1NCCC2 1%, NC(=O)CSc1nnc(Cc2ccc3c(c2)OCO3)n1C1CCCCC1 -4.2%, COc1cccc(Nc2c(F)c(F)c(F)c(F)c2C(=O)O)c1 3.7%, CC1(C)CC(=O)C2=C(C1)OC(N)=C(C#N)C21C(=O)N(Cc2ccccc2Cl)c2ccccc21 (stereo unspecified) -38.5%, O=C(CSc1nc(-c2ccco2)cc(C(F)(F)F)n1)NC1CCCCCCC1 -4.2%, Cc1ccc2c(c1)N(Cc1ccc3c(c1)OCO3)C(=O)C(C)O2 (stereo unspecified) -2.1%, O=C(Cn1cnc2c(nnn2Cc2ccccc2)c1=O)N1CCCc2ccccc21 2%, CC(=O)NCCc1ccc(S(=O)(=O)NC2OC(=O)c3ccccc32)cc1 (stereo unspecified) -3.3%, CC1(C)Cc2c(c(N3CCOCC3)nc3sc4c(=O)[nH]cnc4c23)CS1 -5%, C=CCN1C(=O)C2C(C(=O)NCc3ccccc3)C3C=CC2(O3)C1C(=O)NC(C)(C)C (stereo unspecified) -3.6%, O=C1CCCCCN1CSc1nc2ccccc2s1 5.1%, CCOC(=O)N1CCN(C(=O)CN(c2ccc3c(c2)OCO3)S(C)(=O)=O)CC1 0.1%, Oc1ccccc1-c1cc(-c2ccco2)[nH]n1 1.3%, CC(=O)Nc1ccc(S(=O)(=O)N(C)CC(=O)Nc2ccccc2N2CCOCC2)cc1 -0.5%, COc1ccc(-c2nc(CS(=O)CC(=O)NCc3cccnc3)c(C)o2)cc1 (stereo unspecified) 1.8%, Cc1ccc(C)c(N(CC(=O)NC2CCCC2)C(=O)CCCC(=O)Nc2ccccn2)c1 4.6%, CN1CCc2c(sc3c2C(=O)NC(/C=C/c2ccco2)N3)C1 (stereo unspecified) 5.2%, CCOc1c(Cl)cc(C(=O)NCCN2CCCCC2)cc1Cl -10.7%, Cc1ccccc1NC(=O)Cn1cccc1 -0.7%, Cc1ccc(-c2nn3c(-c4ccco4)nnc3c3ccccc23)cc1S(=O)(=O)NCC1CCCO1 (stereo unspecified) 1%, CC1CC(C)CN(CCCNC(=O)C2CCN(S(=O)(=O)N3CCCCC3)CC2)C1 (stereo unspecified) -3.8%, O=C(Nc1ccc(-c2nc3ccccc3[nH]2)cc1)c1ccco1 -7.1%, CC(C)N(C#N)c1nc(N2CCOCC2)nc(N2CCOCC2)n1 9.4%, CC1=C(C(=O)N(C)CCC#N)C2(CCCCC2)OC1=O -1.4%, O=C(NC(Cc1ccccc1)c1nc2ccccc2[nH]1)C1CC(=O)N(c2ccc3c(c2)OCCO3)C1 (stereo unspecified) -10.1%, Cc1ccc(C(=O)Nc2cc(=O)n(C)c(=O)n2C)o1 5.3%, O=C(CCCn1c(=S)[nH]c2cc3c(cc2c1=O)OCO3)N1CCN(c2ccccn2)CC1 -4.4%, Cc1cnc(NC(=O)c2cc3c(C)nn(-c4ccccc4)c3s2)s1 -5.6%, CC1CCN(C(=O)c2cc(-c3ccccc3O)on2)CC1 -5%, CCOC(=O)C1CCCN(CCC(=O)Nc2ccc(C)cc2)C1 (stereo unspecified) -2.2%, CCCCN(C(=O)CNC(=O)c1ccco1)C(C(=O)NC1CCCC1)c1ccc(OC)cc1 (stereo unspecified) 2.3%, O=C(Nc1ccc(F)c(F)c1)c1cccnc1 -5.4%, Cc1cc(C(=O)CN2C(=O)NC(c3ccccc3)(c3ccccc3)C2=O)c(C)n1Cc1ccccc1 -22.9%, Cc1nnc(SCC(=O)Nc2ccc(S(=O)(=O)N3CCCCC3)cc2)s1 -3.1%, CN(C)S(=O)(=O)c1ccc(NC(=O)c2c(F)cccc2Cl)cc1 -2.2%, Cc1c(C(=O)OCC(=O)N2c3ccccc3CC2C)oc2ccccc12 (stereo unspecified) -0.6%, O=C(NCCN1CCOCC1)Nc1ccc(Cl)cc1Cl -6.7%
